The record followed here is PubChem BioAssay AID2280 (The Scripps Research Institute Molecular Screening Center, 2010).

About 1,400 (0.44%) of roughly 320,000 compounds were called active. The sample holds actives, similar compounds and a random draw of the others, so the mix is not that of the screen.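 Rule for the calls: active = percent inhibition above a per-plate cutoff, the plate mean of test compounds plus 3 SD (cut at about 30% in these data); inactive = the rest.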

Sequence of Female germline-specific tumor suppressor gld-1 (Caenorhabditis elegans) (Q17339 whole entry, looked up): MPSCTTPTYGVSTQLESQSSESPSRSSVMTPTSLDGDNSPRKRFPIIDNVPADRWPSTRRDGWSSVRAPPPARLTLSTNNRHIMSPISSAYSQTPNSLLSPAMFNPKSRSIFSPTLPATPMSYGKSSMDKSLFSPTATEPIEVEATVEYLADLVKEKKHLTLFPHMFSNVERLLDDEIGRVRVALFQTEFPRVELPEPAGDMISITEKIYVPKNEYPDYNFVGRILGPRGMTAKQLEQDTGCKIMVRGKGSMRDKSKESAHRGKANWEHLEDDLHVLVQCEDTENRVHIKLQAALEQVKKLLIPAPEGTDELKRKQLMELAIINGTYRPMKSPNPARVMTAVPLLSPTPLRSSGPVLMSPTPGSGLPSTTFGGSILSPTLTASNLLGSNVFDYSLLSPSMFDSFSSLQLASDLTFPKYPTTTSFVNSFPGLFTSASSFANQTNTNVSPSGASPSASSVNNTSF

This experiment has as its target Female germline-specific tumor suppressor gld-1 (Caenorhabditis elegans) (UniProt Q17339). The experiment in a line: GLD-1/TGE RNA complex disruptors, primary screen, biochemical, fluorescence polarization (AID 2280).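 Note: 0% = DMSO wells with GLD-1 and probe and 100% = wells lacking GLD-1.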 To be noted: purified GLD-1 + fluorescein TGE RNA, at 5.96 µM, hits give high values. On the technique in general: In fluorescence polarisation assays a small probe gives low polarisation when free and higher when bound to something large.
Consider `O=S(=O)(NCc1cccnc1)c1ccc(Br)s1`, for which the inhibition (as a rule, the drop in the measured response relative to a control, in per cent) is 2.39% (inactive).
As for `CCN(C[C@H]1N[C@@](CC)(C(=O)OC)[C@H]2C(=O)N(C)C(=O)[C@@H]12)C(=O)Nc1ccc(F)cc1`, the figure is 1.26% (inactive).
`CCC(=O)Nc1ccc(S(=O)(=O)Nc2c(NC)c3ccccc3oc2=O)cc1`: the inhibition was 0.71% (inactive).
In the case of `N#C/C(=C(\O)C(F)(F)F)c1nnc2n1CCCCC2` it was 51.1% (active); in that of `Cn1cnnc1SCc1nnc(-c2ccccc2Br)o1`, -10.8% (inactive); in that of `CCCC(C(=O)n1nc(C)cc1C)C(NS(=O)(=O)c1ccc(C)cc1)c1ccccc1` (configuration not stated), 2.32% (inactive).
In the case of `O=C1N=C2SCCN2/C1=C\c1c(Cl)cccc1Cl` it was 3.87% (inactive); in that of `Cc1ccc(/C=N/NC(=O)CSc2nc3ccccc3o2)cc1`, 13.4% (inactive).
Consider `COc1ccc(C)cc1NC(=S)Nc1ccccc1SC`, for which the inhibition is -6.51% (inactive).
As for `COc1cc(OC)cc(-c2c(C#Cc3ccsc3)c3cc(-c4ccc(OC)cc4F)ccc3n2C)c1`, the figure is -36.1% (inactive); as for `O=c1cc(CO)oc(C(Nc2cccc(C(F)(F)F)c2)c2ccccn2)c1O` (configuration not stated), 75.6% (active); as for `CC/C(=N/Nc1ccccc1)c1cnnc(SC)n1`, 2.17% (inactive).
`O=C(O)CCn1c(Cc2ccccc2)nc2ccccc21`: the inhibition is -2.47% (inactive).
In the case of `CCOCC(=O)NCc1ccc2c(c1)cc(C)n2C` it was 25.6% (inactive); in that of `O=C1c2ccccc2C(=O)c2c1cccc2N1CCN(Cc2ccccc2)CC1`, 0.8% (inactive).
As for `Cc1ccc(S(=O)(=O)C(C#N)c2nc3ccccc3nc2N2CCCC2)cc1C` (configuration not stated), the figure is 54.9% (active).
As for `O=C(NCCSCc1ccccc1)c1ccc(Cl)c(S(=O)(=O)N2CCOCC2)c1`, the figure is 7.47% (inactive); as for `O=C(c1ccc(F)c(S(=O)(=O)N2CCOCC2)c1)N(CCc1ccccc1)Cc1ccccc1`, 18.5% (inactive).
On to `COc1cc(C2C(C(=O)c3ccco3)=C(O)C(=O)N2c2cc(C)on2)ccc1OCc1ccccc1` (configuration not stated), for which the inhibition was -1.87% (inactive).
As for `Cc1ccc(/C=C(\C#N)C(=O)Nc2cccc3ncccc23)o1`, the figure is 59.6% (active).
In the case of `O=C(COC(=O)CSc1ccccc1)Nc1ccc(F)cc1F` it was -2.02% (inactive); in that of `COc1ccc(CCN2C(=O)CC(N3CCC(C(N)=O)CC3)C2=O)cc1OC` (configuration not stated), 1.78% (inactive); in that of `COc1ccc(OCCCn2cccc2/C=C2/C(=N)N3OC(C)=CC3=NC2=O)cc1`, 3.29% (inactive).
As for `Cc1ccc(S(=O)(=O)c2c[nH]c3ccc(Cl)cc3c2=O)cc1`, the figure is 1.43% (inactive).
On to `CC1(OC(=O)C2CCCC2)C(=O)C=C2C=C(c3ccc(C#N)cc3)OC=C2C1=O` (configuration not stated), for which the inhibition is 17.8% (inactive).
In the case of `O=C(NC1CCCC1)C(=O)c1c[nH]c2ccccc12` it was 6.85% (inactive); in that of `COc1ccc(C(C)=O)cc1COC(=O)Cn1cnc2ccccc2c1=O`, -1.6% (inactive).
Consider `CCN1CC=C2C(C#N)=C(N)C(C#N)(C#N)[C@H](c3ccoc3)[C@H]2C1`, for which the inhibition was 106% (active).
For `CN(C)C=NC(=O)c1cccn1-c1ncc(C(F)(F)F)cc1Cl`, the inhibition was 3.24% (inactive).
Take `COc1ccc(N2C(=O)c3cccc4cccc(c34)C2=O)nn1`: the inhibition is 13.5% (inactive).
In the case of `CCOc1ccc(C(=O)NC2CCN(C(=O)Nc3ccccc3OC)CC2)cc1` it was 0.46% (inactive).
Turning to `COc1ccc(NS(=O)(=O)c2ccc(F)cc2F)cn1`, the inhibition was -1.42% (inactive).
As for `O=[N+]([O-])/C=C/c1ccc2c(ccn2Cc2ccccc2)c1`, the figure is 7.04% (inactive); as for `COc1ccc(C)cc1S(=O)(=O)N1CCN(S(=O)(=O)c2cc(C(=O)O)ccc2C)CC1`, -3.62% (inactive); as for `Cc1cc(N2CCN(S(=O)(=O)c3ccc(C)c(C)c3)CC2)c2ccccc2n1`, 1.62% (inactive).
As for `CCn1c(SCc2ccccc2)nc2cc(OC)c(OC)cc2c1=O`, the figure is -3.64% (inactive); as for `Cc1ccc(CNC(=O)C2CCCN2S(=O)(=O)c2ccc3c(c2)C(C)(C)C(=O)N3C)cc1` (configuration not stated), -3.08% (inactive); as for `C=CC[n+]1c(-c2ccc(C)cc2)csc1NNC(=O)Nc1ccccc1`, -11.8% (inactive).
As for `COc1cc(C(=O)NCc2cc3cc(Cl)ccc3n2C)cc(OC)c1OC`, the inhibition was -2.07% (inactive).
Take `COc1cccc(NC(=O)NCCN2CCCCC2)c1`: the inhibition is 11.7% (inactive).
As for `COc1cccc(-c2nc(CS(=O)CC(=O)NCc3ccc(F)cc3)c(C)o2)c1` (configuration not stated), the figure is -0.05% (inactive).
Regarding `CC1CCN(c2c(NCc3ccc(C(=O)NCc4ccccc4)cc3)c(=O)c2=O)CC1`, the inhibition was -1.64% (inactive).
As for `O=C(Cc1ccc(S(=O)(=O)N2CCOCC2)s1)N1CCN(c2ccc(C(F)(F)F)cc2[N+](=O)[O-])CC1`, the figure is 8.86% (inactive); as for `CS(=O)(=O)c1ccc(C(=O)NNC(=O)c2cccs2)cc1`, 1.25% (inactive); as for `CCOc1ccc(CNC(=O)C2CCC(=O)N2C2CCCC2)cc1OC` (configuration not stated), 7.99% (inactive).
As for `Cc1ccc(N(Cc2cc(=O)[nH]c3ccccc23)C(=O)CCl)cc1`, the figure is 0.28% (inactive); as for `CC(C)n1cnc2c(NCc3ccccc3)cc(N[C@@H](CO)Cc3ccccc3)cc21`, 43.8% (active); as for `Cc1ccccc1SCC(=O)OCC(=O)N1CC(=O)Nc2ccccc21`, 1.92% (inactive).
In the case of `COc1ccc(/C=C(\C#N)c2c[nH]c3ccccc23)cc1` it was 8.67% (inactive); in that of `CSCCC(NS(=O)(=O)c1ccc2c(c1)oc(=O)n2C)C(=O)NCc1ccccc1` (configuration not stated), 4.5% (inactive).
Turning to `CC1(C)CCc2nc(SCc3ccccc3)c(C#N)cc2C1`, the inhibition was 6.74% (inactive).
In the case of `O=c1[nH]cccc1-c1nc2ccccc2n1Cc1ccc(Cl)cc1` it was 45% (active); in that of `COc1cccc(NC(=O)CN(C)CC(=O)c2c(N)n(Cc3ccccc3)c(=O)n(C)c2=O)c1`, 3.38% (inactive); in that of `COc1cccc2cc(C(C)N(CCCN3CCOCC3)C(=O)Nc3ccc(Cl)cc3)oc12` (configuration not stated), 2.92% (inactive).
For the compound `CN(C)/C=C(/C(=O)c1ccc(F)cc1)S(=O)(=O)c1ccc(F)cc1`, the inhibition is 3.44% (inactive).
As to `CSCCNC(=O)c1ccc2nc(Cc3ccccc3F)oc2c1`, the inhibition is -1.35% (inactive).
In the case of `COc1ccc2[nH]c(C)c(CCN(Cc3cccs3)C(=S)Nc3ccccc3OC)c2c1` it was 50% (active); in that of `C[C@H](CO)N1C[C@H](C)[C@@H](CN(C)Cc2ccc(-c3ccccc3)cc2)Oc2ccc(NC(=O)Cn3cnnn3)cc2C1=O`, 2.45% (inactive).
In the case of `O=C(NCc1ccccn1)c1ccc2nc(-c3ccco3)c(-c3ccco3)nc2c1` it was 20.3% (inactive); in that of `Cc1ccc(C)c(OCCC(=O)OCC(=O)N2CCN(c3ccccc3)CC2)c1`, -2.09% (inactive); in that of `COCCN1C=C2C(=O)C(C)(OC(=O)C3CCCC3)C(=O)C=C2C=C1c1ccsc1` (configuration not stated), 23.1% (inactive).
In the case of `CCC(=NC1CC(C)(C)NC(C)(C)C1)C1=C(O)CC(C)(C)CC1=O` it was 0.57% (inactive).
`O=[N+]([O-])c1cc(S(=O)(=O)Nc2cccc(Cl)c2)ccc1N=Nc1c(O)[nH]c2ccccc12`: the inhibition was 0.17% (inactive).
In the case of `Cc1cc2nc3c(=O)n(Cc4ccccc4)c(=O)[nH]c3nc2cc1N` it was 190% (active); in that of `O=S(=O)(c1ccc(Cl)cc1)N1CCCN(c2ccc(C(F)(F)F)cn2)CC1`, 3.79% (inactive); in that of `CC1CCCC(NC(=O)c2cccc(N3CCCC3=O)c2)C1C` (configuration not stated), 2.8% (inactive).
In the case of `COc1ccccc1CNC(=O)c1ccc(Cl)c(S(=O)(=O)N2CCCC2)c1` it was 0.54% (inactive); in that of `CSc1cccc(NC(=O)CN2C(=O)COc3ccc(S(=O)(=O)N4CCOCC4)cc32)c1`, -0.09% (inactive); in that of `CC(C)(C)NC(=O)CN1CCC(NC(=O)C23CC4CC(CC(C4)C2)C3)CC1`, -2.46% (inactive).
As for `CCCC1OC23CCCCC2C(C#N)(C#N)C1(C#N)C(=N)O3` (configuration not stated), the figure is 63.5% (active).
As for `CCOC(=O)c1c(N)nn(C(=O)c2ccccc2)c1-c1ccccc1`, the inhibition was 7.39% (inactive).
As for `O=S(=O)([N-]c1nc2ccccc2nc1-[n+]1ccc(Cc2ccccc2)cc1)c1ccc(Br)s1`, the figure is 94.1% (active).
As for `CCOc1ccc(C2=CC(c3ccccc3)n3ncnc3N2)cc1` (configuration not stated), the figure is 11.7% (inactive); as for `Cc1ccc(NC(=O)C(=O)NCc2ccc(/C=N/NC(=O)c3c(C)nc4cc(C)ccn34)o2)cc1`, 1.79% (inactive); as for `CCOc1cc(/C=C2/C(=N)N3OC(C)=CC3=NC2=O)ccc1OC`, -3.88% (inactive).
As for `COc1ccc(OC)c(NC(=O)N[C@H](Cc2ccccc2)C(=O)NN)c1`, the figure is 6.48% (inactive); as for `CC1CC(C)CN(S(=O)(=O)c2cccc(C(=O)N3C(=O)c4cccc(N)c4C3=O)c2)C1` (configuration not stated), 31.4% (active).
In the case of `C/C(=N\N=C(N)N)c1ccc(Cl)cc1`, the inhibition is -0.39% (inactive).
As for `CCOc1cc(C2C(C(=O)OC)=CN(C3CCCC3)C=C2C(=O)OC)cc(Br)c1O`, the figure is 44.7% (active); as for `COc1ccc(OC)c(C(=O)c2ccc(C(=O)N3CCN(Cc4csc(C)n4)CC3)cc2)c1`, -0.78% (inactive); as for `O=S(=O)(NCCCCCCNS(=O)(=O)c1c(F)cccc1F)c1ccc2c(c1)OCCO2`, -2.33% (inactive).
With `OC1CN=C2Sc3ccccc3N2C1` (configuration not stated), the inhibition was 12.5% (inactive).
In the case of `O=C1c2ccccc2C(=O)c2c1cccc2N1CCN(C/C=C/c2ccccc2)CC1` it was 9.38% (inactive).
As for `C=CCSc1nnc(N2C(=O)C(O)=C(C(=O)c3ccco3)C2c2ccc(F)cc2)s1` (configuration not stated), the figure is 44.5% (active); as for `CCOC(=O)Cc1csc(SCC(=O)NC(C)C23CC4CC(CC(C4)C2)C3)n1` (configuration not stated), -5.16% (inactive); as for `Cc1ccccc1Nc1nc(N)nc(CSc2ccccc2)n1`, 6.58% (inactive).
As for `Cc1cc(N2C(=O)C(O)=C(C(=O)c3ccc(C)o3)C2c2ccc(OCc3ccccc3)cc2)no1` (configuration not stated), the figure is 12.7% (inactive).
As to `CCCn1c(O)c(CN2CCCC(C)C2)c(C)c(C#N)c1=O` (configuration not stated), the inhibition was 41.2% (active).
Take `O=C1c2ccccc2-c2ncnc3c(N4CCOCC4)cc(N4CCOCC4)c1c23`: the inhibition was 47.9% (active).
`Cc1[nH]c2ccccc2c1CCN(Cc1cccs1)C(=S)NC(C)(C)C`: the inhibition is 5.63% (inactive).
As for `O=C(C1=C(O)C(=O)N(c2ncccn2)C1c1cccs1)c1ccco1` (configuration not stated), the figure is 110% (active); as for `CCn1c(=S)[nH]c2sc3c(c2c1=O)CCCCC3`, -5.76% (inactive).
